We go through 7 molecules from PubChem BioAssay (NCATS).

Unmarked numbers belong to inactive results. Results filed as inconclusive are left out. Activity calls are given as the source filed them. Calls come from the whole dose curve; as a rule, active = well fitted curve in the direction sought with a large enough effect; inconclusive = small, poorly fitted or top-dose-only effect, or another doubt; inactive = no such curve, though single readings can be large; an effect the other way counts as inactive or inconclusive.

Test [1] relates to Zika virus NS2B-NS3 protease (linked construct). Description: Primary screen NINDS Rhodamine qHTS for Zika virus inhibitors (AID 1347160). Note: nearly all actives have a fitted effect of over 55% in size. The gist of the method:
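Rhodamine110-peptide cleavage (1.5 µM substrate) by 25 nM linked NS2B-NS3 enzyme at pH 8.0 (Tris, Tween 20), after 15 min RT preincubation with compounds; 15-min fluorescence change normalized to controls and Hill-fitted.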

Test [2] has as its target Calcium and integrin-binding protein 1 (Homo sapiens) (UniProt Q99828). Description: Primary qHTS for Identification of Calcium Integrin Binding Protein 1 (CIB1) Competitor (AID 1508620).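 Note: GST tagged CIB1 binding a fluorescein labelled alphaIIb integrin peptide tracer; top concentration of the series differs between compounds.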 The gist of the method: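 Fluorescence polarization competition: CIB1-GST (1 uM final) preincubated with compound 15 min at room temperature, then FITC-labeled alphaIIb peptide (100 nM final) added for another 15 min. Polarization read at Ex 480/Em 540.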

Test [3] in a line: Primary qHTS for inhibitors of nuclear receptor binding SET domain protein 2 (NSD2) in an isogenic RCH-ACV NSD2 p.E1099K mutant (9B) (AID 1645876). Note: nearly all actives have a fitted effect of over 70% in size. Note: potency is the fitted concentration of half-maximal effect. On the technique in general: Quantitative high-throughput screening tests each substance at several concentrations.
A short description of test [4]: Primary qHTS for inhibitors of nuclear receptor binding SET domain protein 2 (NSD2) in an RCH-ACV wild type WT cells (2C) (AID 1645877). Note: potency is the fitted concentration of half-maximal effect; nearly all actives have a fitted effect of over 70% in size.
Test [5] has as its target Glutathione peroxidase 1 (Homo sapiens) (UniProt P07203). Description: Primary qHTS Assay for Inhibitors of Recombinant Selenoprotein Glutathione Peroxidase 1 (GPX1) (AID 1845191). Note: nearly all actives have a fitted effect of over 65% in size. The method, boiled down: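 GPX1 10 nM, GR 100 nM, GSH 1 mM, NADPH 0.5 mM, CHP 0.5 mM (final). 30-min cpd preincubation, RT. Ex340/Em450 read t=0, t=15 min.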
Test [6] addresses Luciferin 4-monooxygenase (Photinus pyralis) (UniProt P08659). The experiment in a line: Primary firefly luciferase (FLuc) qHTS assay for identification of artifact compounds. (AID 1845220). Note: nearly all actives have a fitted effect of over 60% in size. The method, boiled down: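 In this counter-screen for luciferase artifacts, test compounds met substrate (10 uM each luciferin and ATP) before 10 nM enzyme started the reaction. Light output was measured 5 min later.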

In test [7] the test system is Nanoluciferase (engineered Oplophorus gracilirostris luciferase). Description: Primary Nanoluciferase (NLuc) qHTS assay for identification of artifact compounds. (AID 1845222).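 Note: NLuc secreted into diluted conditioned medium of S16 cells.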 The method, boiled down:
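Using secreted nanoluciferase in S16 culture medium (0.22 um filtered, 1:55 dilution), compounds were preincubated 15 min at RT. Signal was generated with Nano-Glo reagent (1:100) over 5 min.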

A short description of test [8]: Primary redox qHTS assay for identification of artifact compounds. (AID 1845223). The gist of the method: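 Redox-cycling detection via DTT (250 uM final) oxidation coupled to Amplex Red (25 uM)/HRP (250 mU/mL) in HBSS. 15 min preincubation plus 30 min after DTT, room temperature. Ex/Em 525/598 nm; 4-parameter Hill fit against DMSO and 10 uM DA3003.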
The test system of the next test is C33A. Description: Primary qHTS to identify gynecologic anti-cancer compounds using libraries of approved drugs and bioactive compounds (AID 1345084). Note: nearly all actives have a fitted effect of over 55% in size. Note: potency is the fitted concentration of half-maximal effect. The settings on record: Gynecologic cancer cell panel viability, ATPlite luminescence, 48 h; series mostly up to 57.5 µM. The method, boiled down: (§1)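 Cells, 1,000 per well, were allowed to settle for 16 h at 37 C before compound addition. Five concentrations were tested for 48 h, and viability was read by ATPlite luminescence after 15 min at room temperature.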

In the next test the test system is CASKI. The test is described as above. The settings on record: Gynecologic cancer cell panel viability, ATPlite luminescence, 48 h; series mostly up to 57.5 µM. The gist of the method: as §1
(Cellular ATP, detected with luciferase, serves as a proxy for viable cell number.)

The subject of a further test is Es-2. The description is as above. The following applies: Gynecologic cancer cell panel viability, ATPlite luminescence, 48 h; series mostly up to 57.5 µM. The gist of the method:
as §1

A further test deals with HeLa. The description is as above. The following applies: Gynecologic cancer cell panel viability, ATPlite luminescence, 48 h; series mostly up to 57.5 µM. The method, boiled down: as §1
For the next test, the system named is Hek293T. Described as above. The following applies: Gynecologic cancer cell panel viability, ATPlite luminescence, 48 h, control line for the selectivity index; series mostly up to 57.5 µM. The gist of the method: as §1
The subject of another test is JEG-3. The test is described as above. The following applies: Gynecologic cancer cell panel viability, ATPlite luminescence, 48 h; series mostly up to 57.5 µM. The gist of the method:
as §1

The next test concerns OV90. The test is described as above. The settings on record: Gynecologic cancer cell panel viability, ATPlite luminescence, 48 h; series mostly up to 57.5 µM. The gist of the method: as §1
For another test, the system named is Tov-21-G. Described as above. The following applies: Gynecologic cancer cell panel viability, ATPlite luminescence, 48 h; series mostly up to 57.5 µM. The gist of the method:
as §1

In the next test the test system is Tov112D. The test is described as above. The following applies: Gynecologic cancer cell panel viability, ATPlite luminescence, 48 h; series mostly up to 57.5 µM. The gist of the method:
as §1

Test [9] addresses Phospholipid hydroperoxide glutathione peroxidase GPX4 (Homo sapiens) (UniProt P36969). Description: Primary qHTS Assay for Inhibitors of Recombinant Selenoprotein Glutathione Peroxidase 4 (GPX4) (AID 1845192). Note: nearly all actives have a fitted effect of over 65% in size. The settings on record: outcome: dose series up to 50 µM unless noted. The gist of the method: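 qHTS, GR-coupled: GPX4 200 nM + cpd 30 min RT → GSH 1 mM, NADPH 0.5 mM, GR 100 nM → CHP 0.5 mM start; fluor 340/450 at t0 and t15 min; no-enzyme wells as control.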

A further test deals with CAOV3. Description: Primary qHTS to identify gynecologic anti-cancer compounds using libraries of approved drugs and bioactive compounds (AID 1345084). Note: nearly all actives have a fitted effect of over 55% in size. Note: potency is the fitted concentration of half-maximal effect. The settings on record: Gynecologic cancer cell panel viability, ATPlite luminescence, 48 h; series mostly up to 57.5 µM. The method, boiled down:
as §1

Test [10] in a line: Primary fluorescence-based thiol-reactive (MSTI) qHTS assay for identification of artifact compounds. (AID 1845221).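 Note: thiol-reactive compounds lower the probe fluorescence signal; nearly all actives have a fitted effect of over 65% in size.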 The gist of the method:
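qHTS titration of compound; 4 uM MSTI, PBS pH 7.4, 2% DMSO; 1 h RT, dark; fluorescence 525/598 nm; normalized to Acetyl-MSTI and MSTI; 4-parameter Hill fit.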

Chain of Phospholipid hydroperoxide glutathione peroxidase GPX4 (Homo sapiens) (P36969 whole entry, looked up): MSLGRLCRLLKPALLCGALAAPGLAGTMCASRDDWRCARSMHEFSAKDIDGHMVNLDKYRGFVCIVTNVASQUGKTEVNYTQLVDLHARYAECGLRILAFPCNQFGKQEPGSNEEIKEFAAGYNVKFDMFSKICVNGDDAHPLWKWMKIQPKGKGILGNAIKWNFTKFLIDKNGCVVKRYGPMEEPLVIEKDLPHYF
Chain of Calcium and integrin-binding protein 1 (Homo sapiens) (Q99828 whole entry, looked up): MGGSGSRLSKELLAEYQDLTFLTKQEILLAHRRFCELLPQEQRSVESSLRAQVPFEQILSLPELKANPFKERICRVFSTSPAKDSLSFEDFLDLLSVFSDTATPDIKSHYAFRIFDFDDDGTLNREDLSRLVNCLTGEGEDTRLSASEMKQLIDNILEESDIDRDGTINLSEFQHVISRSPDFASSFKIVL
Chain of Glutathione peroxidase 1 (Homo sapiens) (P07203 whole entry, looked up): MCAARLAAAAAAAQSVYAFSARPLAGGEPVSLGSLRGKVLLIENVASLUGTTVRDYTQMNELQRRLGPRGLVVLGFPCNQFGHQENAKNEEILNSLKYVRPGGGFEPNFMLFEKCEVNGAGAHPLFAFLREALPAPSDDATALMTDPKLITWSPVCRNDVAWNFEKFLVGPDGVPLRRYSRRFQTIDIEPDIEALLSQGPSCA

Consider `COc1cc(O)ccc1OCCNCC(O)COc1cccc2[nH]c3ccccc3c12` (configuration not stated), for which the Potency result (in test [1]; in test [5]; in [6]; in test [7]; in test [8]; in the test with C33A) was “inactive” in each case. For the same molecule, the Potency entry in the test with CASKI, in the test on Es-2, in the test with HeLa, with Hek293T, in the test with JEG-3 and with OV90 was “inactive” each time. The Potency entry in the test on Tov-21-G and with Tov112D was “inactive” each time. In addition, the outcome in [2] was inactive. In addition, the Potency in [3] and in test [4] was 20.5 µM (active) throughout.

For the molecule `COc1cc([C@@H](CC(=O)O)c2ccc(C)c(CN3C[C@@H](C)Oc4ccccc4S3(=O)=O)c2)cc2nnn(C)c12`, the result in test [2] was inactive. For the same molecule, the Potency result in [3] and in [5] was “inactive” each time.

For `CCC[C@@H](NC(=O)N1C(=O)C(CC)(CC)[C@@H]1Oc1ccc(C(=O)N2CCN(C)CC2)cc1)c1ccc2c(c1)OCO2`, the Potency result in test [1], in test [5], in test [9], in [6], in [7] and in test [8] was “inactive” in each case. In addition, the Potency result in the test on C33A, in the test with CAOV3, in the test with CASKI, in the test with Es-2, in the test on HeLa and in the test with Hek293T was “inactive” each time. Besides, the Potency result in the test on JEG-3, with OV90, with Tov-21-G and in the test on Tov112D was “inactive” in each case. Further, in test [2], the result was inactive.

Take `O=C1c2c(O[C@@H]3O[C@H](CO)[C@@H](O)[C@H](O)[C@H]3O)cc(O)cc2OC1(O)Cc1ccc(O)cc1` (some centres not stated): the Potency result (in test [1]; in [9]; in test [6]; in test [7]; in test [8]; with Es-2) was “inactive” throughout. Besides, the Potency result in the test with HeLa, with JEG-3, with OV90 and with Tov-21-G was “inactive” throughout. Also, in [2], the result was inactive. Further, the Potency in test [3] was 7.96 µM (active); in [4] it was 4.47 µM (active); in the test on CAOV3, 10 µM (active).

As for `COc1ccc(Cl)cc1[C@@]1(F)C(=O)Nc2cc(C(F)(F)F)ccc21`, the Potency entry in test [1], in test [9], in test [6], in [10], in test [7] and in test [8] was “inactive” throughout. The Potency entry with C33A, in the test on CAOV3, with CASKI, in the test on Es-2, in the test with JEG-3 and with OV90 was “inactive” in each case. Further, in the test with Tov-21-G, the Potency result is “inactive”. Moreover, the result in test [2] was inactive. In [3], the Potency was 7.28 µM (active).

For `Cc1ccc(C2(COC(=O)C(C)C)CO2)c(OC(=O)C(C)C)c1` (configuration not stated), the Potency result in test [1], in [5], in test [9], in test [6], in test [10] and in test [7] was “inactive” throughout. Besides, the Potency result (in test [8]; in the test on C33A; in the test on CAOV3; in the test on CASKI; in the test with Es-2; in the test on HeLa) was “inactive” throughout. Further, the Potency result with Hek293T, in the test on JEG-3, with OV90, with Tov-21-G and in the test on Tov112D was “inactive” throughout. In addition, the outcome in test [2] was inactive.

Consider `COc1cc(-c2cc(-c3ccc(N4CCNCC4)cc3)cnc2C)cc(OC)c1OC`, for which the Potency result in test [1], in [5], in test [9], in test [6], in [10] and in test [7] was “inactive” each time. Besides, the Potency entry (in [8]; with C33A; in the test with CASKI; in the test with Es-2; with HeLa; in the test on Hek293T) was “inactive” in each case. Further, the Potency entry with JEG-3, with Tov-21-G and with Tov112D was “inactive” in each case. Moreover, the outcome in [2] was inactive. Further, the Potency is 9.34 µM (active) in test [3] and 7.42 µM (active) in test [4].
